# Screens deposited in PubChem by The Scripps Research Institute Molecular Screening Center.
# Most compounds without a hit are left out; they make up all but 1.9% or so of the library.
# PME-1 primary: blocks human protein phosphatase methylesterase 1 | Q9Y570 | recombinant PME-1, FP-Rh probe fluorescence polarization | inhibition, % at 5.9 µM | 320,000 tested, 0.53% active | AID 2130;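 active means inhibition above the campaign mean of all compounds plus 3 SD, cut at about 26% in these data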;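 further: competitive labeling of PME-1 active site by serine hydrolase directed probe; inhibitors block probe labeling so polarization falls and inhibition rises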
# LYPLA2 inh: blocks human lysophospholipase 2, a PME1 counter-screen; recombinant LYPLA2, FP-Rh probe fluorescence polarization; 320,000 tested, 0.38% active; inhibition, % at 5.9 µM;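 active means inhibition above the screen-wide mean plus 3 SD, limit set per campaign, cut at about 26% in these data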
# Target sequence (O95372 whole entry, looked up): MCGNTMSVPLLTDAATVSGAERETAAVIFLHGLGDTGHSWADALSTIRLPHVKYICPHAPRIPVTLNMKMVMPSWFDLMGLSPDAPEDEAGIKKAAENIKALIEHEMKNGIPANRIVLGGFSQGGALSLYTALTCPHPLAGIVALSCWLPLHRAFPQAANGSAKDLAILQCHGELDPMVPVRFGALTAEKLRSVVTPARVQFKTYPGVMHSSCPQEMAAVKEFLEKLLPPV
# GSTO1 counter: counter-screen for RBBP9 inhibitors: inhibitors of human GSTO1 | P78417 | recombinant GSTO1, activity-based probe fluorescence polarization | inhibition, % at 5.96 µM | 300,000 tested, 1.1% active | AID 1974;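 active means inhibition above the campaign mean inhibition plus 3 SD, cut at about 35% in these data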
# Target sequence (P78417 whole entry, looked up): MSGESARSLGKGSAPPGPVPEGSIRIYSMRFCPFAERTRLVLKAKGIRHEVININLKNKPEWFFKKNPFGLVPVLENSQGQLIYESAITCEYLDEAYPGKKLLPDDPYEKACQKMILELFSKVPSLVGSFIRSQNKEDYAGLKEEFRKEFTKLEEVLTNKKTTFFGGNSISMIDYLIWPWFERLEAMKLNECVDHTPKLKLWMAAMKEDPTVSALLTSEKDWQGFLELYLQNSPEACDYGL
# LYPLA1 inh: blocks human lysophospholipase 1, a PME1 counter-screen. O75608. recombinant LYPLA1, FP-Rh probe fluorescence polarization. inhibition, % at 5.9 µM. 320,000 tested, 0.16% active;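 active means inhibition above the mean of all tested compounds plus 3 SD, set per campaign, cut at about 14% in these data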;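 further: inhibitors block serine hydrolase probe labeling of LYPLA1 so polarization falls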
# Fam108B counter: Fam108B inhibition, counter-screen for RBBP9 inhibitors | 300,000 tested, 0.33% active | AID 1947 | recombinant Fam108B, FP-Rh probe fluorescence polarization | inhibition, % at 9.51 µM;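 active means inhibition above the screen mean inhibition plus 3 SD, computed separately per campaign, cut at about 18% in these data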;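 further: inhibitors lower polarization as less probe binds the enzyme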
# PREPL inh: inhibitors of human prolyl oligopeptidase-like enzyme PREPL. Q4J6C6. recombinant PREPL, fluorescence polarization activity-based probe. inhibition, % at 5.96 µM. 320,000 tested, 0.68% active. AID 2751; in the data active means inhibition above about 43%
# GSTO1 inh conf: GSTO1 (human) inhibition, confirmation | AID 2176 | recombinant GSTO1, probe fluorescence polarization | 2,400 tested, 54% active | inhibition, % at 5.96 µM | shares compounds with GSTO1 counter;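 active means inhibition above the primary screen's cutoff, its mean inhibition plus 3 SD, cut at about 35% in these data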;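 further: loss of polarization as inhibitors block binding of rhodamine sulfonate ester activity probe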
# GSTO1 recomb ABPP: blocks recombinant human glutathione S-transferase omega 1 | AID 463110 | recombinant GSTO1, gel ABPP SE-Rh probe fluorescence | inhibition, % at 1 µM | shares compounds with GSTO1 counter | 130 tested, 30% active;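 active means inhibition of the enzyme GSTO1 above about 75%, limit read from the data; inactive means inhibition below that limit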
# Hits are given with their value; 0 = inactive; - = no result given.
SMILES,PME-1 primary,LYPLA2 inh,GSTO1 counter,LYPLA1 inh,Fam108B counter,PREPL inh,GSTO1 inh conf,others
CCCc1ccc(C(=O)N2CCN(c3ccccc3OCC)CC2)cc1,0,0,45.8,0,0,0,0,
CCN(CC)NC(=O)Nc1ccccc1,0,0,0,0,0,0,-,
O=C(CN1CCN(c2ccc(Cl)cc2)CC1)NCc1ccccc1,0,0,0,0,0,0,-,
Clc1ccccc1C1Nc2cccc3cccc(c23)N1,0,0,43,0,0,0,0,
CCOc1ccc(-c2n[nH]c(=S)c3ccccc23)cc1,0,0,0,0,0,0,-,
NC1=NC[C@H](Cc2ccccc2)N1CC1CCCCC1,0,0,0,0,0,0,-,
Oc1ccc(-c2cn3ccccc3n2)cc1O,0,0,43.1,0,0,0,0,
Cc1ccc(C(=O)c2coc3cc([N+](=O)[O-])c(O)c([N+](=O)[O-])c23)cc1,0,0,38,0,0,0,0,
CCN(CC)P(=O)(Nc1ccc(Br)cc1)c1c(C)nn(CCC#N)c1NC(=O)c1ccc(Cl)cc1 (stereo not given),0,0,47.3,0,0,0,0,
CCOc1cccc(CNc2ccc(O)cc2)c1OCc1ccccc1Cl,34,0,77,0,0,0,0,
O=C1C(Cl)=C(NCCN2CCOCC2)C(=O)c2ccccc21,0,0,42,0,0,0,0,
CCOC(=O)C1=C(C)OC(N)=C(C#N)C1c1cc2c(cc1[N+](=O)[O-])OCO2 (stereo not given),0,0,46.3,0,0,0,0,
CCOC(=O)c1c(C)[nH]c(C(=O)Nc2cc(OCC)c(N3CCOCC3)cc2OCC)c1C,0,0,-,0,-,0,-,
COc1cccc(C(c2c(C)[nH]n(-c3ccccc3)c2=O)c2c(C)[nH]n(-c3ccccc3)c2=O)c1O,0,0,65,0,0,0,38,
NS(=O)(=O)c1ccc2nc(NC(=O)c3ccc4c(c3)OCCO4)sc2c1,0,0,42.2,0,0,0,0,
CCOc1ccc(C(=O)/C=C/Nc2ccc(S(=O)(=O)Nc3onc(C)c3C)cc2)cc1,0,0,0,0,0,0,-,
CC1=NN(c2ccc(C)cc2C)C(=O)C1C(c1ccccc1)C1C(=O)N(c2ccc(C)cc2C)N=C1C (stereo not given),0,0,44.0,0,0,0,0,
COc1ccc(NC(=O)C2(S(=O)(=O)c3ccc(C)cc3)CC2)cc1OC,0,0,0,0,0,0,-,
O=C(COC(=O)CCSc1ccccc1)Nc1ccccc1Br,-,-,-,-,-,0,-,
COc1ccc(NC(=O)c2ccccc2F)cc1Cl,0,0,0,0,0,0,-,
CCc1ccc(N2C(=O)CC(Cn3nc(C)cc3C)C2=O)cc1 (stereo not given),0,0,0,0,0,0,-,
N#CC1=C(SCc2ccccc2)NC(=O)CC1c1ccccc1 (stereo not given),0,0,0,0,0,0,-,
Cc1cc(=O)n(Cc2ccccc2)c(O)c1C#N,0,0,0,0,0,0,-,
CCc1ccc(-c2nc(CCl)cs2)cc1,0,0,92,0,0,0,98,GSTO1 recomb ABPP=81
CCOCCCNC1=C(Cl)C(=O)c2ccccc2C1=O,0,0,65,0,0,0,0,
SMILES,PME-1 primary,LYPLA2 inh,GSTO1 counter,LYPLA1 inh,Fam108B counter,PREPL inh,GSTO1 inh conf,others
COc1ccccc1C(=O)Nc1nc(-c2cccs2)c(NC(C)=O)s1,0,0,39,0,0,0,0,
CCS(=O)(=O)C1=NN2C(=N)/C(=C\c3ccc(OC(=O)c4ccco4)cc3)C(=O)N=C2S1,0,0,0,0,0,0,-,
Oc1cc(O)c2c(c1)O[C@H](c1ccc(O)c(O)c1)[C@H](O)C2,0,0,40,0,0,0,0,
Cc1ccc(N2C(=O)C3N=NN(CC(=O)N4N=C(c5ccccc5)CC4c4ccccc4)C3C2=O)cc1 (stereo not given),0,0,0,0,0,0,-,
CSc1ccccc1C(=O)Nc1ccccc1C(=O)N1CCCC1,0,0,0,0,0,0,-,
O=C(Cc1ccc2c(c1)OCCO2)N1CCN(c2ccccc2)CC1,0,0,0,0,0,0,-,
CCOC(=O)c1c(C)[nH]c(C(=O)OC(C)C(=O)NC2CCCCC2C)c1C (stereo not given),0,0,-,0,-,0,-,
COc1ccc(NC(=O)Nc2ccc(O)c3ccccc23)cc1,0,0,64.7,0,0,0,0,
CC1CN(Cc2c(O)ccc3c2oc(=O)c2ccccc23)CC(C)O1 (stereo not given),0,0,42,0,0,0,46,
CCN1CCN(C2=C(NS(=O)(=O)c3ccc(Br)cc3)C(=O)c3ccccc3C2=O)CC1,0,0,59,0,0,0,0,
O=C(O)c1ccc(NC2=C(n3nnc4ccccc43)C(=O)c3ccccc3C2=O)cc1,0,0,53,0,0,0,61,
O=C(Cc1n[nH]c(=O)c2ccccc12)Nc1cccc(S(=O)(=O)N2CCCCCC2)c1,0,0,-,0,-,0,-,
COc1cc(C(=O)NC(C)C2CC3CCC2C3)ccc1OC(F)F (stereo not given),0,0,-,0,-,0,-,
Cc1c(C#N)c(NC(=O)CCl)n(Cc2ccccc2)c1C,0,0,86,0,0,0,91,
C=CCN1C(=O)NC(c2ccccc2)(C(F)(F)F)S/C1=C(\C#N)c1nnc(N2CCOCC2)n1-c1ccccc1 (stereo not given),0,0,42.9,0,0,0,57.5,
C/C(=N\Nc1cccc(C(=O)O)c1)c1ccc(Cl)s1,0,0,0,0,0,0,-,
CCCCCCCN(C(=O)CCl)c1cccc(C)c1,0,0,97,0,0,0,96,GSTO1 recomb ABPP=0
Cc1c(C#N)c(NC(=O)CCl)n(Cc2ccc(F)cc2)c1C,0,0,81,0,0,0,96,
CCOc1ccc(S(=O)(=O)N2CCN=C2c2ccccc2)c(C)c1C,0,0,0,0,0,0,-,
Cc1cc(C)n(-c2cc(O)c(-n3nc(C)cc3C)cc2O)n1,0,0,46.5,0,0,0,0,
CCCCn1c(NC(=O)CC)c(C#N)c2nc3ccccc3nc21,0,0,0,0,0,0,-,
Cc1ccc(NCN2C(=O)C3C4C=CC(C4)C3C2=O)cc1 (stereo not given),0,0,0,0,0,0,-,
Cc1ccc(C(=O)NNC(=O)c2ccc(NS(=O)(=O)c3cccs3)cc2)o1,0,0,-,0,-,0,-,
COc1ccc(/C=C/CN2CCC(n3nccc3NC(=O)C3CCCC3)CC2)cc1,0,0,0,0,0,0,-,
NS(=O)(=O)c1ccc(CCNC(=O)CN2CCN(S(=O)(=O)c3ccccc3F)CC2)cc1,-,-,-,-,-,0,-,
